For assay [1], the target named is Rap guanine nucleotide exchange factor 3 (Homo sapiens) (UniProt O95398). Kind of assay: Confirmatory qHTS for agonist of cAMP-regulated guanine nucleotide exchange factor 3 (EPAC1) (AID 1645881).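 Further: EPAC1 catalysed release of BODIPY-GDP from Rap1B seen as fluorescence loss; 100% = effect of cAMP agonist control; nearly all actives have a fitted effect of over 75% in size.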 To be noted: EPAC1 Rap1B BODIPY-GDP exchange fluorescence; series mostly up to 154 µM.
Chain of Rap guanine nucleotide exchange factor 3 (Homo sapiens) (O95398 whole entry, looked up): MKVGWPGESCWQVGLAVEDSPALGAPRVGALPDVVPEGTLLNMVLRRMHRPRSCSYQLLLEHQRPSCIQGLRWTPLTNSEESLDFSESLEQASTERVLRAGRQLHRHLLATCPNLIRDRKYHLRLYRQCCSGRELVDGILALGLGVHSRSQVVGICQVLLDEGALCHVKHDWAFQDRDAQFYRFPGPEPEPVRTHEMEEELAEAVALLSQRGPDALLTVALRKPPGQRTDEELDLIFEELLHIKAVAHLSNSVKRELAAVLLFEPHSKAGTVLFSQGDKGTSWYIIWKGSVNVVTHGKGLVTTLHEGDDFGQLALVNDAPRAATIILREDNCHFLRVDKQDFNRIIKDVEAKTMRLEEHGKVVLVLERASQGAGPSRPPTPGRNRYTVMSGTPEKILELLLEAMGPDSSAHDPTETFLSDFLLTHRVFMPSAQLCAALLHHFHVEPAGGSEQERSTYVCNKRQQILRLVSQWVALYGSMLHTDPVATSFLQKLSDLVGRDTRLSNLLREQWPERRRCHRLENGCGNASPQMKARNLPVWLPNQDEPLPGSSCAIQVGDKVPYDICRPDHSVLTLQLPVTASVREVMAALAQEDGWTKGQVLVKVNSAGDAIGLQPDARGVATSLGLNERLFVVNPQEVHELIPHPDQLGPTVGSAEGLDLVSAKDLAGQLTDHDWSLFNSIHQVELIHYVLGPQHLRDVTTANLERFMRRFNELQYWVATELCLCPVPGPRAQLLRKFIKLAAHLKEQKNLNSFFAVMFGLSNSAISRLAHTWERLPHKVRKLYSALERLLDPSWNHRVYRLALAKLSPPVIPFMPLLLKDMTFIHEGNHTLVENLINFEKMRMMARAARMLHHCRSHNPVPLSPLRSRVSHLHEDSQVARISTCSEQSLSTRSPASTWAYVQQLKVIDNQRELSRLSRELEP
Assay [2] concerns the target Rap guanine nucleotide exchange factor 4 (Homo sapiens) (UniProt Q8WZA2). Nature of the assay: Confirmatory qHTS for agonist of cAMP-regulated guanine nucleotide exchange factor 4 (EPAC2) (AID 1645884).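 Further: nucleotide exchange releases bodipy-GDP from Rap1 and this lowers its fluorescence; on the % scale 0 is the no-effect control and ±100 the full control effect; nearly all actives have a fitted effect of over 65% in size.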 To be noted: EPAC2 GEF activity, Rap1B-BODIPY-GDP fluorescence; series mostly up to 154 µM.
The target is the same in assay [3]. Kind of assay: Confirmatory qHTS for antagonist of cAMP-regulated guanine nucleotide exchange factor 4 (EPAC2) (AID 1645885). Further: nearly all actives have a fitted effect of over 25% in size. Further: potency means the concentration at half of the fitted maximal effect. On activity change, negative = inhibition: on the % scale 0 is the no-effect control and ±100 the full control effect. To be noted: EPAC2 Rap1B-BODIPY-GDP exchange fluorescence, biochemical; series mostly up to 12.7 µM.
Assay [4] addresses Rap guanine nucleotide exchange factor 3 (Homo sapiens) (UniProt O95398). Nature of the assay: Counterscreen qHTS for antagonist of cAMP-regulated guanine nucleotide exchange factor 3 (EPAC1) (AID 1645888).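 Further: fluorescence loss as bound BODIPY-GDP is released from Rap1B; % of control where 0% means no effect.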 To be noted: Rap1B-BODIPY-GDP nucleotide exchange, fluorescence; series mostly up to 154 µM. The procedure, abridged:
(§1)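 Rap1B-BODIPY-GDP 250 nM + GDP 50 uM; cpds 7-pt, final 9.74 nM–152 uM (activator mode) or from 7.32 nM upwards (inhibitor mode); RT; FI 480/540 nm at 5 and 30 min, then ± cAMP, reread.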

Assay [5] has the same target. Kind of assay: Counterscreen qHTS for agonist of cAMP-regulated guanine nucleotide exchange factor 3 (EPAC1) (AID 1645889). Further: % of control where 0% means no effect; nearly all actives have a fitted effect of over 40% in size. The conditions noted are these: EPAC1 Rap1B-BODIPY-GDP exchange, fluorescence; series mostly up to 154 µM. The method, boiled down:
as §1

This is an account of results in PubChem BioAssay (NCATS).

Records with an inconclusive call do not appear. A number with no mark means an inactive call. Active and inactive are the calls of the source. The call rests on the fitted dose curve; in most records, active means well fitted curve in the direction sought with a large enough effect; inconclusive means small, poorly fitted or top-dose-only effect, or another doubt; inactive means no such curve, though single readings can be large; an effect the other way counts as inactive or inconclusive.

Chain of Rap guanine nucleotide exchange factor 4 (Homo sapiens) (Q8WZA2 whole entry, looked up): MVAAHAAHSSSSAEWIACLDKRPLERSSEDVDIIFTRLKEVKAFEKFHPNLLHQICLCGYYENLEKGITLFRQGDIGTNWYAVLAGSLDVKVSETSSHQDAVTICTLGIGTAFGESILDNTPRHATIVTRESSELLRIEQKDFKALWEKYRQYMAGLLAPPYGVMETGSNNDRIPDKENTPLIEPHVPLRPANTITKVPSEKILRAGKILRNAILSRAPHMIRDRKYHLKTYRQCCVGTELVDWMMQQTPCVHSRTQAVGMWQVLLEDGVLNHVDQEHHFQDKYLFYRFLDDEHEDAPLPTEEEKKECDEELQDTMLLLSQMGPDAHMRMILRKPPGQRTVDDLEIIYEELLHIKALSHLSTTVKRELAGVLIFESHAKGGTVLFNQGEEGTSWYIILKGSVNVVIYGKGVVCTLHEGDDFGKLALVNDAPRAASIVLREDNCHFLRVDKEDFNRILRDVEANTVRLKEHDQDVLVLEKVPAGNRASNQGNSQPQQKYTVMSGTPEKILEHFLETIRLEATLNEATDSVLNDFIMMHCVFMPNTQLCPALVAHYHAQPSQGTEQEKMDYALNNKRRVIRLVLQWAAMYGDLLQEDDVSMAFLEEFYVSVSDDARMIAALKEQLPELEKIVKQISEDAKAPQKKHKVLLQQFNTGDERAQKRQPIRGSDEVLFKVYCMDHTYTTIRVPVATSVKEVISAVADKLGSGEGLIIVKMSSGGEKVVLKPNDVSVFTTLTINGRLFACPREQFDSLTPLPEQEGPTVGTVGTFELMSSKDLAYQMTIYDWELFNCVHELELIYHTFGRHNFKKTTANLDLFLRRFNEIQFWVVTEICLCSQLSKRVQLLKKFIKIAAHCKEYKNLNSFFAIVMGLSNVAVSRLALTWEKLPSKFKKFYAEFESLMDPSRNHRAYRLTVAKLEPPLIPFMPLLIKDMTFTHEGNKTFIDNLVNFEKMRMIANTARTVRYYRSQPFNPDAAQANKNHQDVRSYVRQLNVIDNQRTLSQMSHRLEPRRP

On to `COc1cc(NS(=O)(=O)c2cc3[nH]c(=O)c(=O)[nH]c3cc2C)cc(OC)c1OC`, for which the Potency entry in assay [1] and in assay [3] was “inactive” throughout. Further, the activation in assay [2] is 2.04% [at 17.1 µM, percent relative to cAMP agonist control]; in assay [5] it was 12.2% [at 30.8 µM]. Further, the activity change, negative = inhibition in assay [4] is -5.07% [at 30.8 µM].

As for `C=CCN(CC=C)Cc1cc(=O)oc2cc(C)c(Cl)cc12`, the Potency result in assay [1] and in assay [3] was “inactive” throughout. The activation is 4.33% [at 17.1 µM, percent relative to cAMP agonist control] in assay [2] and 3.33% [at 30.8 µM] in assay [5]. For the same compound, in assay [4], the activity change, negative = inhibition is -4.4% [at 30.8 µM].

On to `CN(C)c1ccc(C=C(C#N)C(=O)c2ccccc2)cc1Br`, for which the Potency result in assay [1], in assay [2], in assay [3], in assay [4] and in assay [5] was “inactive” in each case.

Turning to `Cc1ccccc1NC(=O)CN1C(=O)N/C(=C\c2ccccc2OCc2ccc(C(=O)O)cc2)C1=O`, the Potency entry in assay [1], in assay [2], in assay [4] and in assay [5] was “inactive” in each case. Further, the Potency in assay [3] is 53.6 µM (active).

As to `O=C(Cn1ncc(Cl)c(Cl)c1=O)NC(=O)NC1CCCCC1`, the Potency entry in assay [1] and in assay [3] was “inactive” in each case. Besides, the activation in assay [2] is 3.69% [at 17.1 µM, percent relative to cAMP agonist control]; in assay [5], 9.51% [at 30.8 µM]. Further, the activity change, negative = inhibition in assay [4] was -1.53% [at 30.8 µM].

As to `O=C(NCC(c1ccco1)N1CCCCC1)c1cccc(NS(=O)(=O)c2ccc(Br)cc2)c1` (stereo not given), the Potency entry in assay [1] and in assay [3] was “inactive” in each case. In addition, the activation in assay [2] was -6.31% [at 17.1 µM, percent relative to cAMP agonist control]; in assay [5], 29.4% [at 30.8 µM]. Besides, the activity change, negative = inhibition in assay [4] was -11.8% [at 30.8 µM].

For the compound `Cc1ccc2nc3sc(C(=O)Nc4c(C)[nH]c(=O)[nH]c4=O)c(N)c3cc2c1`, the Potency entry in assay [1] and in assay [3] was “inactive” each time. The activation is 4.59% [at 17.1 µM, percent relative to cAMP agonist control] in assay [2] and 5.21% [at 30.8 µM] in assay [5]. In addition, in assay [4], the activity change, negative = inhibition is 2.13% [at 30.8 µM].

On to `C[C@@H]1CC=C[C@H]2[C@H]1C(=O)N(Cc1ccccc1)[C@H]2c1ccc(C(F)(F)F)cc1`, for which the Potency entry in assay [1] and in assay [3] was “inactive” each time. The activation in assay [2] was -4.74% [at 17.1 µM, percent relative to cAMP agonist control]; in assay [5], 7.88% [at 30.8 µM]. The activity change, negative = inhibition in assay [4] was -9.3% [at 30.8 µM].

On to `COc1ccccc1C1CC(=O)Oc2cc(C)c(Cl)cc21` (stereo not given), for which the Potency entry in assay [1], in assay [2], in assay [4] and in assay [5] was “inactive” in each case. In assay [3], the Potency is 9.53 µM (active).

Consider `Cc1ccc(C)c(N2CCN(C(=O)c3cccn4c(=O)c5ccccc5nc34)CC2)c1`, for which the Potency entry in assay [1], in assay [2], in assay [3], in assay [4] and in assay [5] was “inactive” throughout.

Turning to `C=CCc1cccc(CNc2c(C)cc(C)cc2C)c1O`, the Potency entry in assay [1], in assay [2], in assay [3], in assay [4] and in assay [5] was “inactive” each time.

On to `CCc1noc(C)c1C(=O)N1CCCSC1=Nc1ccccc1Cl`, for which the Potency entry in assay [1] and in assay [3] was “inactive” throughout. Besides, the activation was 0.52% [at 17.1 µM, percent relative to cAMP agonist control] in assay [2] and -1.65% [at 30.8 µM] in assay [5]. For the same compound, the activity change, negative = inhibition in assay [4] is -10.8% [at 30.8 µM].

In the case of `CCOC(=O)COc1ccc(/C=C(\C#N)c2nc3ccc(C)cc3[nH]2)cc1OC`, the Potency entry in assay [1], in assay [2], in assay [3], in assay [4] and in assay [5] was “inactive” throughout.

`O=C(Nc1ccc(N2CCC(N3CCCCC3)CC2)c(C(=O)O)c1)c1ccc(Br)cc1`: the Potency result in assay [1], in assay [2], in assay [4] and in assay [5] was “inactive” in each case. Further, the outcome in assay [3] was “inactive; activator; fitted 1.6944 uM [at 12.7 µM]”.

Turning to `CCCc1nc(SC2CCCC2)c2c(=O)n(C)c(=O)n(C)c2n1`, the Potency result in assay [1], in assay [2], in assay [3], in assay [4] and in assay [5] was “inactive” in each case.

For `O=C(CSc1nc2ccsc2c(=O)n1NC(=O)c1ccccc1)Nc1nccs1`, the Potency entry in assay [1], in assay [2], in assay [3], in assay [4] and in assay [5] was “inactive” each time.

As for `Cc1ccccc1OCC(=O)Nc1ccccc1N1CCC(C)CC1`, the Potency result in assay [1], in assay [2], in assay [4] and in assay [5] was “inactive” throughout. In addition, the Potency in assay [3] is 42.6 µM (active).

For `CCOc1cc(/C=C(/C#N)c2ccc(Cl)cc2)cc(Cl)c1OCC(=O)O`, the Potency result in assay [1] and in assay [3] was “inactive” each time. Also, the activation in assay [2] was 3.22% [at 17.1 µM, percent relative to cAMP agonist control]; in assay [5], 10.8% [at 30.8 µM]. Also, the activity change, negative = inhibition in assay [4] was -8.72% [at 30.8 µM].

In the case of `O=C(NCc1ccccc1)C(c1ccc(-c2ccccc2)cc1)n1c(=O)c(-c2ccco2)nc2ccccc21` (stereo not given), the Potency entry in assay [1] and in assay [3] was “inactive” throughout. For the same compound, the activation in assay [2] was -1.87% [at 17.1 µM, percent relative to cAMP agonist control]; in assay [5], 21.4% [at 30.8 µM]. Further, in assay [4], the activity change, negative = inhibition is 1.9% [at 30.8 µM].

In the case of `CC1C(=O)N(Cc2cn(Cc3ccco3)nn2)CCS(=O)(=O)N1Cc1ccc(-c2cccnc2)cc1` (stereo not given), the Potency entry in assay [1] and in assay [3] was “inactive” throughout. Further, the activation in assay [2] was -1.85% [at 17.1 µM, percent relative to cAMP agonist control]; in assay [5], 21.5% [at 30.8 µM]. Moreover, in assay [4], the activity change, negative = inhibition is 0.588% [at 30.8 µM].

Regarding `C#Cc1ccc([C@@H]2C=C(C(=O)NCc3ccccc3)O[C@H](OCc3ccc(CO)cc3)C2)cc1`, the Potency result in assay [1], in assay [2], in assay [3], in assay [4] and in assay [5] was “inactive” in each case.

With `CC(=O)c1sc2nc(-c3ccco3)ccc2c1N`, the Potency result in assay [1], in assay [2], in assay [3], in assay [4] and in assay [5] was “inactive” in each case.

For `CCOC(=O)c1c(C)[nH]c(C(=O)OCC(=O)Nc2sccc2C(N)=O)c1C`, the Potency result in assay [1], in assay [2], in assay [3], in assay [4] and in assay [5] was “inactive” each time.

Regarding `Cc1cccc(C(=O)c2c(N)sc3c2CCCC3)c1`, the Potency entry in assay [1] and in assay [3] was “inactive” in each case. Moreover, the activation is -0.129% [at 17.1 µM, percent relative to cAMP agonist control] in assay [2] and 9.69% [at 30.8 µM] in assay [5]. Moreover, in assay [4], the activity change, negative = inhibition is -3.46% [at 30.8 µM].

As for `O=C(N/N=C/c1ccc(O)c([N+](=O)[O-])c1)C1CC1(c1ccccc1)c1ccccc1` (stereo not given), the Potency entry in assay [1] and in assay [3] was “inactive” each time. Further, the activation in assay [2] is 2.95% [at 17.1 µM, percent relative to cAMP agonist control]; in assay [5] it was 11.6% [at 30.8 µM]. In addition, the activity change, negative = inhibition in assay [4] is -23.6% [at 30.8 µM].

On to `O=C(Cc1ccc(Cl)cc1)N/N=C/c1ccc(O)c(O)c1`, for which the Potency entry in assay [1], in assay [2], in assay [3], in assay [4] and in assay [5] was “inactive” in each case.

Take `O=C(O)c1sccc1SCc1ccc(Cl)c(Cl)c1`: the Potency entry in assay [1], in assay [2], in assay [3], in assay [4] and in assay [5] was “inactive” each time.
